DT40 TDP1 no CPT: qHTS for Inhibitors of human tyrosyl-DNA phosphodiesterase 1 (TDP1): qHTS in cells in absence of CPT | DT40 Tdp1-/- hTDP1 cells, no CPT, ATP luminescence, 48 h | Potency, µM (doses to about 46.2 µM), actives largely listed as inhibitors | 420,000 compounds, 15% hits | AID 686978, 2013; also: nearly all actives have a fitted effect of over 55% in size
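Growth of hTDP1-complemented DT40 Tdp1-knockout cells is measured by ATP luminescence after at least 48 hr compound exposure at 37 °C, with DMSO substituting for the 20 nM CPT used in the parallel screen.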
ELG1 DNA repair: inhibitors of ELG1-dependent DNA repair in HEK293T cells. AID 504467. Potency, µM (highest dose often 46.1 µM), actives largely listed as inhibitors. 330,000 compounds, 2.3% hits. HEK293T ELG1-luciferase reporter, luminescence, 16 h; DNA damage induced by 5-fluorouridine; also: nearly all actives have a fitted effect of over 55% in size
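Reporter activity after DNA damage by 5-fluorouridine is monitored. Compound-treated cells incubate 16 hr at 37 °C, then ONE-Glo is added for 30 min before luminescence reading.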
DT40 TDP1 CPT: DT40-hTDP1 cell growth loss with CPT; AID 686979; Potency, µM (titrated, usually from 46.2 µM), actives largely listed as inhibitors; 420,000 compounds, 12% hits; chicken DT40 Tdp1-/-;hTDP1 cells + 20 nM CPT, ATP luminescence, 48 h; also: nearly all actives have a fitted effect of over 55% in size
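Chicken DT40 Tdp1-/- cells complemented with human TDP1, 400 cells/well, exposed to compounds plus 20 nM camptothecin for at least 48 h at 37 C; viability read as ATP content by CellTiter-Glo luminescence.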
IL-1B inflam inh: blocks inflammasome-driven IL-1 beta release; THP-1 LPS/ATP IL-1B secretion, AlphaLISA, 16 h; active compounds read low; activity change, % at 57.5 µM; 360,000 compounds, 4.7% hits; AID 743279; in the data active = activity change below about -50%; inconclusive = mostly about -30% to -49%
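Secreted IL-1B measured by AlphaLISA bead assay after 16 h compound exposure of THP-1 cells; compounds (final up to 57.5 uM) added 1 h before LPS (250 ng/mL) and ATP (1.25 mM) stimulation; lower signal means less secretion.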
HT1080 IDH1KD tx: kills HT-1080 cells with IDH1 knockdown; HT-1080 IDH1 knockdown viability, ATP luminescence, 48 h; Potency, µM (series often up to 46.1 µM), actives largely listed as cytotoxic; 360,000 compounds, 2% hits; AID 686971
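% activity derives from luminescence (CellTiter-Glo), normalised to DMSO and no-cell wells. HT-1080-IDH1KD cells, 750/well, had 48 h compound exposure at 37 °C.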
HT1080NT lethal: kills 2HG-producing HT-1080-NT fibrosarcoma cells; HT-1080-NT fibrosarcoma viability, CellTiter-Glo ATP luminescence, 48 h; Potency, µM (top dose mostly 46.1 µM), usual class: cytotoxic; 360,000 compounds, 1.6% hits; AID 686970;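 also: NT is the 2HG producing partner of a matched IDH1 knockdown line; nearly all actives have a fitted effect of over 55% in size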
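A 48-hour cytotoxicity screen used HT-1080-NT cells plated 2 hours before compound delivery. ATP-based CellTiter-Glo luminescence measured viability, normalized to DMSO and no-cell controls.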
Numbers stand for hits; - = inactive; ? = inconclusive; . = no result shown; [ ] = another dose, or the depositor's remark. Sampled rows, rich in hits. Any-hit rate of the full collection: about 19%. Unless noted, calls follow the shape of the dose curve; as a rule, active = well fitted curve in the direction sought with a large enough effect; inconclusive = small, poorly fitted or top-dose-only effect, or another doubt; inactive = no such curve, though single readings can be large; an effect the other way counts as inactive or inconclusive.

SMILES	DT40 TDP1 no CPT	ELG1 DNA repair	DT40 TDP1 CPT	IL-1B inflam inh	HT1080 IDH1KD tx	HT1080NT lethal
Cc1ccc(-n2ncc(C(=O)N3CCC(c4ccccc4)C3)c2C2CCN(C(=O)OC(C)(C)C)CC2)cc1 (stereo not drawn)	23µM	.	15µM	.	.	.
O=S(=O)(NCc1ccc(F)cc1)c1ccc(-n2cccn2)cc1	-	-	-	-	-	-
O=C(Nc1ccc2c(c1)N(S(=O)(=O)c1cccs1)CCC2)c1c(F)cccc1F	16µM	?	?	-	-	-
CCOC(=O)c1c(-c2ccccc2)nc2c(C)cccn12	16.4µM	-	14.6µM	-	-	-
Cc1cccc(CSCCNC(=O)C2CCN(S(=O)(=O)Cc3ccccc3)CC2)c1	-	.	-	.	.	.
CC(C)Cn1nc(NC(=O)c2cccc(Cl)c2)c2cc3ccccc3nc21	8.2µM	.	15µM	.	.	.
OCCC1CN(Cc2ccc(-c3ccco3)cc2)CCN1Cc1ccsc1 (stereo not drawn)	?	-	?	-61	-	-
Cc1cnc(C)c(-c2ccc(F)c3c2OC(CNC(=O)/C=C/c2cccs2)C3)n1 (stereo not drawn)	21µM	.	?	.	.	.
O=C(NCCCc1ccccc1)N1CCOCC1	-	?	-	-	-	-
CCOc1ccccc1N(C)C(=O)c1ccc2c(=O)n3c(nc2c1)CCCCC3	-	-	?	-	-	-
CCOC(=O)c1cnc2ccc(OCC)cc2c1N1CCN(C)CC1	?	-	?	?	-	-
Cc1cc(C(=O)NCC(c2ccco2)N2CCCC2)c2ccccc2n1 (stereo not drawn)	-	-	-	-	-	-[9.24 µM]
C#Cc1cccc(Nc2ncnc3cc(OCCOC)c(OCCOC)cc23)c1	13.3µM	.	?	.	.	.
COC(=O)[C@@]12C[C@@H](CC(=O)NCc3ccc(OC)c(OC)c3)C(=O)N(CCc3ccc(OC)c(OC)c3)C1=CCC(C)(C)C2	14.6µM	.	16.4µM	-	-	-
COc1ccccc1C(=O)Nc1nnc(SCC(=O)NC2CCCC2)s1	-	?	?	-	-	-
Cc1c(CCOC(=O)CC23CC4CC(CC(C4)C2)C3)sc[n+]1Cc1ccccc1	1.8µM	-	2.1µM	?	?	?
CNC(=S)N(CCc1c(C)[nH]c2ccc(C)cc12)Cc1cc(OC)c(OC)c(OC)c1	14.6µM	?	?	-	-	-
COc1cc(C(=O)Nc2nc(-c3ccc(F)cc3)cs2)ccc1OCC(=O)N1CCOCC1	11.6µM	?	18.4µM	?	-	-
CNC(=S)N(CCc1c(C)[nH]c2ccccc12)Cc1cc(OC)c(OC)c(OC)c1	20.6µM	?	?	-	-	-
Cc1cc(NC(=O)CCC(=O)N(Cc2ccco2)C(C(=O)NC2CCCC2)c2ccccc2F)no1 (stereo not drawn)	?	-	-	-	-	-
C/C=C/Cn1c(SCc2ccccc2)nc2c1c(=O)[nH]c(=O)n2C	?	-	20.6µM	-	-	-
O=C(CSc1nc2ccccc2[nH]1)Nc1ccc(N2CCOCC2)cc1	12µM	-	12µM	-	-	-
O=S1(=O)N(Cc2ccccc2F)CCCN1Cc1c(F)cccc1Cl	-	-	-	-	-	-
CCOc1ccc2oc(-c3ccccc3)c(C(=O)N3CCN(C)CC3)c2c1	?	?	23µM	-	-	-
COc1ccc(-c2[nH]c(-c3ccc(O)cc3)nc2-c2ccccc2)cc1	?	.	15µM	.	.	.
SMILES	DT40 TDP1 no CPT	ELG1 DNA repair	DT40 TDP1 CPT	IL-1B inflam inh	HT1080 IDH1KD tx	HT1080NT lethal
C/C(=N\NS(=O)(=O)c1ccc(Br)cc1)c1ccncc1	?	-	12µM	-78	-	-
COc1ccc(-c2nc3ccccc3o2)cc1NC(=O)c1cccc2c(Cl)cccc12	-	.	-	.	.	.
COc1ccc(C(=O)NC2CC(C)(C)NC(C)(C)C2)cc1S(=O)(=O)N1CCOCC1	-	.	-	-	-	-
CN(C)S(=O)(=O)c1ccc(Cl)c(C(=O)Nc2cccc([N+](=O)[O-])c2)c1	21µM	8.2µM	18µM	-	-	-
Cc1nonc1OCCNCc1c(C(=O)N(C)C)nc2ccc(Cl)cn12	-	?	-	-	-	-
CN1CCc2c(OCC(=O)NC3CCCCC3)cccc2C1=O	-	-	-	-	-	-
O=C(O)CCn1c2c(c3ccccc31)C[C@H](NS(=O)(=O)c1ccc(F)cc1)CC2	-	.	-	.	.	.
Cc1ccc(CSc2ncnc3onc(C)c23)cc1	-	-	-	-	-	-
COc1ccc(NC(=O)c2cc(C3CCCCN3S(=O)(=O)c3cccs3)on2)c(C)c1 (stereo not drawn)	23.1µM	.	?	-	-	-
Cc1cc(C)n(CC(O)COc2ccccc2Br)n1 (stereo not drawn)	-	-	-	-	-	-
Cc1ccccc1Cn1c2ccccc2c2cnn(CC(=O)NCCc3ccccc3)c(=O)c21	?	.	16µM	.	.	.
Cc1ccc(CNC(=O)Cn2nnc(C(=O)Nc3ccc(Br)cc3)c2N)cc1	-	-	?	-	-	-
CCn1nc(NC(=O)CC(C)C)c2cc3ccc(C)cc3nc21	?	-	29µM	-	-	-
CS(=O)(=O)C1=NSC2=NC(=O)/C(=C\c3ccc(OC(=O)c4ccco4)c(Br)c3)C(=N)N21	?	-	-	-	-	-
Cc1ccc(C(=O)CSc2nnc(-c3ccco3)n2C)cc1	16µM	-	?	-	-	-
CCn1c(COC(=O)CNC(=O)c2ccccc2)nc2cc(S(=O)(=O)N(C)C)ccc21	-	-	-	-	-	-
COC(=O)C[C@H]1CC[C@H](NC(=O)c2ccc(F)cc2)[C@@H](CO)O1	-	.	-	-	-	-
CCOc1ccccc1NC(=O)CSc1nc2ccccc2nc1N1CCOCC1	21µM	?	23µM	-	-	-
COC(=O)c1sccc1Oc1c(Cl)cccc1[N+](=O)[O-]	-	-	-	-	-	-
Cc1ccccc1N1C(=O)c2ccccc2N2C(=O)c3ccccc3C12 (stereo not drawn)	16µM	?	8.2µM	-	-	-
Cc1nc2ccccc2n1/N=C/c1ccc([N+](=O)[O-])s1	5.2µM	?	3.7µM	?	?	?
Brc1ccc(COc2ncnc3ccccc23)cc1	-	-	-	-	?	-
O=c1[nH]c(=O)n([C@H]2C[C@@H](O)[C@@H](CO)O2)cc1F	1.6µM	.	5µM	.	.	.
CN(C)CC1CCCCC1OC(=O)/C=C/c1ccccc1 (stereo not drawn)	-	-	-	?	-	-
COC(=O)CSc1nc2nc(-c3cccs3)cc(C(F)(F)F)c2c(=O)[nH]1	-	-	-	-	-	-
Cc1nc(C(F)(F)F)ccc1C(=O)N1CCC1(C)C(=O)Nc1ccc2c(c1)OCO2 (stereo not drawn)	?	.	-	-	-	-

Assay outcomes from PubChem BioAssay.
